Consider 3 compounds from PubChem BioAssay (EPA / NIEHS).

Experiment [1] is described as follows: ATG_E_Box_CIS: Attagene CIS-FACTORIAL HepG2 Assay for human Enhancer Box (E-box) (AID 2282936). The note with it: HepG2 E-box cis-reporter transcription, actives raise or lower the signal. In short, it runs like this: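 Endogenous transcription factor activity was sensed in human HepG2 liver cells through transfected cis-promoter reporter units. After 24 h of dosing, total RNA was reverse-transcribed and reporter cDNA resolved by capillary electrophoresis.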

Experiment [2] is described as follows: ATG_M_61_CIS: Attagene CIS-FACTORIAL HepG2 Assay for M61 Transcription Factor (Internal Marker) (AID 2282937). The note with it: HepG2 Attagene CIS-FACTORIAL M61 internal marker reporter; actives raise or lower the signal. In short, it runs like this:
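Using transiently transfected HepG2 liver cells, reporter transcript levels were assessed 24 h post-dosing by RT-PCR and capillary electrophoresis. Changes in either direction were fitted relative to DMSO controls.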

A short description of experiment [3]: ATG_EGR_CIS: Attagene CIS-FACTORIAL HepG2 Assay for human Early Growth Response 1 (EGR1) (AID 2282938). The note with it: HepG2 Attagene CIS-FACTORIAL EGR reporter mRNA; actives raise or lower the signal. In short, it runs like this:
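Fluorescent capillary-electrophoresis signal of reporter cDNA fragments serves as read-out. HepG2 cells bear transiently transfected cis-promoter reporter units and are exposed 24 h; gain- or loss-of-signal is fitted against DMSO.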

Experiment [4] in a line: ATG_M_19_CIS: Attagene CIS-FACTORIAL HepG2 Assay for M19 Transcription Factor (Internal Marker) (AID 2282939). The note with it: HepG2 Attagene CIS-FACTORIAL M19 internal marker reporter; actives raise or lower the signal. An outline of the steps: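 HepG2 cells transiently transfected with cis-regulated multiple reporter transcription units were dosed for 24 h; reporter mRNA was quantified by RT-PCR, 6-FAM primer-extension labelling, HpaI digestion and capillary electrophoresis, with bidirectional fitting against DMSO baseline.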

Experiment [5] in a line: ATG_ERE_CIS: Attagene CIS-FACTORIAL HepG2 Assay for Estrogen Response Element (ERE) (AID 2282940). The note with it: HepG2 ERE cis-reporter, Attagene RNA transcript; actives raise or lower the signal. An outline of the steps:
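HepG2 cells transiently transfected with cis-promoter-driven multiplexed reporter transcription units report endogenous TF activity. After 24 h compound exposure, reporter mRNA is quantified by RT-PCR with capillary electrophoresis fluorescence; bidirectional fitting versus DMSO baseline.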

Experiment [6] is described as follows: ATG_Ets_CIS: Attagene CIS-FACTORIAL HepG2 Assay for human Erythroblast Transformation Specific (ETS) (AID 2282941). The conditions noted are these: HepG2 ETS cis-reporter transcription; AC50: actives raise or lower the signal unless noted; outcome: actives raise or lower the signal unless noted. An outline of the steps: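 Cis-regulated reporter mRNA induction in HepG2 (transient transfection), 24 h exposure, RT-PCR plus capillary electrophoresis detection; DMSO serves as negative control and baseline.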

Experiment [7] concerns the target Hepatocyte nuclear factor 3-beta (Homo sapiens) (UniProt Q9Y261). The experiment is described as follows: ATG_FoxA2_CIS: Attagene CIS-FACTORIAL HepG2 Assay for human Forkhead box A2 (FOXA2) (AID 2282942). The conditions noted are these: HepG2 cis-reporter transcription factor activity, 24 h; actives raise or lower the signal. In short, it runs like this: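 Fluorescence signal of reporter cDNA fragments, separated by capillary electrophoresis, reflects endogenous transcription factor activity in transfected HepG2 after 24 h. Both increases and decreases fitted against DMSO.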

The nature of experiment [8]: ATG_FoxO_CIS: Attagene CIS-FACTORIAL HepG2 Assay for human Forkhead box O (FoxO) (AID 2282943). The note with it: HepG2 Attagene cis-reporter, FoxO element, mRNA; actives raise or lower the signal. An outline of the steps:
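Values reflect reporter mRNA induction or loss in HepG2 cells 24 h post-dosing, fitted bidirectionally with DMSO as negative control and baseline. Detection used RT-PCR and fluorescence capillary electrophoresis.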

Experiment [9] is described as follows: ATG_GATA_CIS: Attagene CIS-FACTORIAL HepG2 Assay for human GATA Binding Protein (AID 2282944). The conditions noted are these: HepG2 GATA cis-element reporter, Attagene multiplex mRNA; actives raise or lower the signal. An outline of the steps: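 HepG2 cells transiently transfected with multiplexed cis-element reporter units reflecting endogenous transcription factor activity; reporter mRNA measured after 24 h dosing by RT-PCR, 6-FAM labeling, HpaI digestion and capillary electrophoresis. Bidirectional fitting versus DMSO baseline.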

Experiment [10] is described as follows: ATG_GLI_CIS: Attagene CIS-FACTORIAL HepG2 Assay for human Zinc Finger Protein GLI1 (AID 2282945). The note with it: HepG2, Attagene cis-factorial reporter mRNA, GLI element; actives raise or lower the signal. An outline of the steps: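 HepG2 cells transiently transfected with cis-promoter multiplexed reporter units report endogenous transcription factor activity. After 24 h chemical exposure, reporter mRNA was quantified by RT-PCR, 6-FAM labelling, HpaI digestion and capillary electrophoresis, with bidirectional fitting against DMSO.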

The target of experiment [11] is Bile acid receptor (Homo sapiens) (UniProt Q96RI1). The experiment is described as follows: ATG_IR1_CIS: Attagene CIS-FACTORIAL HepG2 Assay for human Nuclear Receptor Subfamily 1 Group H Member 4 (NR1H4), IR1 submotif (AID 2282946). The note with it: IR1 reporter transcription, actives raise or lower the signal. An outline of the steps: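 Readout: reporter transcript levels by RT-PCR with fluorescent capillary electrophoresis, from HepG2 cells transiently transfected with multiplexed cis-regulated reporters and dosed 24 h. Gain- or loss-of-signal fitted versus DMSO negative control.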
Bile acid receptor (Homo sapiens), sequence (Q96RI1 whole entry, looked up): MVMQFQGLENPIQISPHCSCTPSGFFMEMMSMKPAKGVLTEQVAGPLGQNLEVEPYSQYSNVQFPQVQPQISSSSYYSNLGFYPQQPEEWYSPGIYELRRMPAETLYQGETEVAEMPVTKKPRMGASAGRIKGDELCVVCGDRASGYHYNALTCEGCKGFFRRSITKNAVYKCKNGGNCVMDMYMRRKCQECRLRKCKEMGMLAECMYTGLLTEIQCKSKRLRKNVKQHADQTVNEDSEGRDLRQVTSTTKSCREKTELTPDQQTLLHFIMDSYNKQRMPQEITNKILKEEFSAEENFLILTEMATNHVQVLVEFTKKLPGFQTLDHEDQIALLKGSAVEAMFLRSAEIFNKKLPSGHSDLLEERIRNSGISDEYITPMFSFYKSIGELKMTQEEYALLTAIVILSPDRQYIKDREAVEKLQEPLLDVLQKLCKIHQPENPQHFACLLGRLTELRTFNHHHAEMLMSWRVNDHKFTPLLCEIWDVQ

Experiment [12] is described as follows: ATG_GRE_CIS: Attagene CIS-FACTORIAL HepG2 Assay for human Glucocorticoid Response Elements (GRE) (AID 2282947). The conditions noted are these: HepG2 GRE cis-reporter, Attagene multiplex mRNA; AC50: actives raise or lower the signal unless noted; outcome: actives raise or lower the signal unless noted. In short, it runs like this: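 Cells (HepG2) bearing transfected cis-promoter reporter transcription units were treated with chemical for 24 hours. Reporter mRNA was measured via RT-PCR with capillary electrophoresis, and activity was fitted in both directions relative to DMSO.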

A short description of experiment [13]: ATG_ISRE_CIS: Attagene CIS-FACTORIAL HepG2 Assay for human Interferon Regulatory Factor 1 (IRF1) binding to an Interferon-Stimulated Response Element (ISRE) (AID 2282948). The conditions noted are these: HepG2 ISRE cis-reporter (Attagene), mRNA transcription readout; actives raise or lower the signal. An outline of the steps:
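Multiplexed mRNA reporter readout in human liver HepG2 cells: cis-element-driven reporters transfected, compound added for 24 h, transcripts amplified, fluorescently labelled and sized by capillary electrophoresis; curve fitting bidirectional against DMSO.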

The nature of experiment [14]: ATG_M_32_CIS: Attagene CIS-FACTORIAL HepG2 Assay for M32 Transcription Factor (Internal Marker) (AID 2282949).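 Note: background control marker of the multiplexed CIS panel rather than a real target.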 The conditions noted are these: HepG2 Attagene cis-factorial M32 reporter, mRNA; actives raise or lower the signal. In short, it runs like this: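 HepG2 transfectants (cis-regulated reporter transcription units) dosed 24 h. Reporter mRNA by RT-PCR plus CE, analysed as gain or loss relative to DMSO.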

Experiment [15] in a line: ATG_M_06_CIS: Attagene CIS-FACTORIAL HepG2 Assay for M06 Transcription Factor (Internal Marker) (AID 2282950). The conditions noted are these: HepG2 Attagene CIS-FACTORIAL M06 internal marker reporter; actives raise or lower the signal. In short, it runs like this: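 HepG2 cells transiently transfected with cis-regulated multiple reporter transcription units were exposed to chemical for 24 h; reporter mRNA was quantified by RT-PCR, 6-FAM primer labelling, HpaI digestion and capillary electrophoresis, fitted bidirectionally against DMSO.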

The target in experiment [16] is Hypoxia-inducible factor 1-alpha (Homo sapiens) (UniProt Q16665). The experiment is described as follows: ATG_HIF1a_CIS: Attagene CIS-FACTORIAL HepG2 Assay for human Hypoxia Inducible Factor 1 (HIF1A) (AID 2282951). The conditions noted are these: HepG2 Attagene cis-factorial HIF1a reporter transcription; actives raise or lower the signal. In short, it runs like this: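 Endogenous-TF cis reporter readout, human HepG2 cells, 24 h incubation; mRNA detected via RT-PCR and capillary electrophoresis fluorescence; DMSO-normalised bidirectional fitting.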
Hypoxia-inducible factor 1-alpha (Homo sapiens), sequence (Q16665 whole entry, looked up): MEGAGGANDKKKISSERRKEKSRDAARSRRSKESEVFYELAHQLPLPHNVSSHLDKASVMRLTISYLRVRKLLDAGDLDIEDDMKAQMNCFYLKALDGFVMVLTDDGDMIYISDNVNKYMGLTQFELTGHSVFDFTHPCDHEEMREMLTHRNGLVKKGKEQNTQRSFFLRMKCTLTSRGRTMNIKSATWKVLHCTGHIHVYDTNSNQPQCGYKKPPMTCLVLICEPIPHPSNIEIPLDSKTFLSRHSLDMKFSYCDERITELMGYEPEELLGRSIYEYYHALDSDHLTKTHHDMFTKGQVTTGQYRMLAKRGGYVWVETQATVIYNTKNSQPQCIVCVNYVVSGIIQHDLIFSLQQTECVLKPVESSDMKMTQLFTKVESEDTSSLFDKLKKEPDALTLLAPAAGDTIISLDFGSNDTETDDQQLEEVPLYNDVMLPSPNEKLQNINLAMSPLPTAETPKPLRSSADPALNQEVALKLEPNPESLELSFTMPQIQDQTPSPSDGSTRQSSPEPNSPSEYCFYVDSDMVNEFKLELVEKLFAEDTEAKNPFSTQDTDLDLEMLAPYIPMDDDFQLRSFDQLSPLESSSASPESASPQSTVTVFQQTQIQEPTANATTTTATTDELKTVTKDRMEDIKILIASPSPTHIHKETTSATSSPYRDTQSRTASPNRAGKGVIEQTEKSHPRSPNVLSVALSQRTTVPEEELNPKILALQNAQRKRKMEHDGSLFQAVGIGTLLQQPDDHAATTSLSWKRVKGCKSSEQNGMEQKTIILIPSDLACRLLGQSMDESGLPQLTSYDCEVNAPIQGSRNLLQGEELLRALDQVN

Experiment [17] deals with Hepatocyte nuclear factor 6 (Homo sapiens) (UniProt Q9UBC0). The experiment is described as follows: ATG_HNF6_CIS: Attagene CIS-FACTORIAL HepG2 Assay for human Hepatocyte Nuclear Factor 6 (HNF6) (AID 2282952). The conditions noted are these: HepG2 Attagene cis-factorial HNF6 reporter transcription; actives raise or lower the signal. An outline of the steps: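 Readout: fluorescent reporter-transcript fragments resolved by capillary electrophoresis after RT-PCR, reflecting endogenous factor activity in transfected HepG2. Exposure 24 h. Gain or loss of signal fitted bidirectionally against DMSO.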
Hepatocyte nuclear factor 6 (Homo sapiens), sequence (Q9UBC0 whole entry, looked up, the tested form may be a part): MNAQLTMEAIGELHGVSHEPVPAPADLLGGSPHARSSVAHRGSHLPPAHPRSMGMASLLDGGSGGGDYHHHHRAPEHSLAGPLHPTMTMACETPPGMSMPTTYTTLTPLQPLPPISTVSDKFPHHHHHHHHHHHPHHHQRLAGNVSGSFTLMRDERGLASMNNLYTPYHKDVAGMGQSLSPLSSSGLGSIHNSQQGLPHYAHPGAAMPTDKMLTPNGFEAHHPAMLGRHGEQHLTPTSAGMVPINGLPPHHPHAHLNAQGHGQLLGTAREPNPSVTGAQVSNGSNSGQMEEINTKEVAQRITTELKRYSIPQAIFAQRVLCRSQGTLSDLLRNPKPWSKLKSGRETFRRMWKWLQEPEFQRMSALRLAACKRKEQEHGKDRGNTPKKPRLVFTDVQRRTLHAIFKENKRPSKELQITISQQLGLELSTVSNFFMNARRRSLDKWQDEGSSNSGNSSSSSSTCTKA

Experiment [18] concerns the target Heat shock factor protein 1 (Homo sapiens) (UniProt Q00613). The experiment is described as follows: ATG_HSE_CIS: Attagene CIS-FACTORIAL HepG2 Assay for human Heat Shock Transcription Factor 1 (HSE) (AID 2282953). The note with it: HepG2 HSE cis-reporter, Attagene RNA transcription; actives raise or lower the signal. An outline of the steps:
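HepG2 cells transiently transfected with multiple reporter transcription units under cis-regulatory promoter control, measuring endogenous transcription factor activity. After 24 h chemical exposure, reporter mRNA quantified by RT-PCR, fluorescent labelling, HpaI digestion and capillary electrophoresis; bidirectional fit versus DMSO.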

Experiment [19] can be described thus: ATG_PBREM_CIS: Attagene CIS-FACTORIAL HepG2 Assay for human Phenobarbital-responsive Enhancer Module (PBREM) (AID 2282955). The conditions noted are these: HepG2 PBREM cis-reporter, Attagene multiplexed transcription; actives raise or lower the signal. An outline of the steps:
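Readout: reporter mRNA, fluorescent RT-PCR fragments separated by capillary electrophoresis. System: HepG2 transiently transfected with cis-regulated reporter units. Exposure: 24 h. Analysis: bidirectional, DMSO baseline.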

Experiment [20] is described as follows: ATG_MRE_CIS: Attagene CIS-FACTORIAL HepG2 Assay for human Metal Responsive Element (MRE) (AID 2282954). The note with it: HepG2 MRE cis-reporter transcription, Attagene multiplex; actives raise or lower the signal. In short, it runs like this: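 Cells were transfected with cis-promoter reporter transcription units, then dosed for 24 h. RNA was reverse-transcribed, amplified, fluorescently labelled and resolved by capillary electrophoresis, and activity was fitted in both directions relative to DMSO.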

Calls of active or inactive are those of the source. Rule for the calls: active = hit-call score of the fitted dose curve at least 0.9, where 1 is the maximum; inactive = score below 0.9.

Heat shock factor protein 1 (Homo sapiens), sequence (Q00613 whole entry, looked up): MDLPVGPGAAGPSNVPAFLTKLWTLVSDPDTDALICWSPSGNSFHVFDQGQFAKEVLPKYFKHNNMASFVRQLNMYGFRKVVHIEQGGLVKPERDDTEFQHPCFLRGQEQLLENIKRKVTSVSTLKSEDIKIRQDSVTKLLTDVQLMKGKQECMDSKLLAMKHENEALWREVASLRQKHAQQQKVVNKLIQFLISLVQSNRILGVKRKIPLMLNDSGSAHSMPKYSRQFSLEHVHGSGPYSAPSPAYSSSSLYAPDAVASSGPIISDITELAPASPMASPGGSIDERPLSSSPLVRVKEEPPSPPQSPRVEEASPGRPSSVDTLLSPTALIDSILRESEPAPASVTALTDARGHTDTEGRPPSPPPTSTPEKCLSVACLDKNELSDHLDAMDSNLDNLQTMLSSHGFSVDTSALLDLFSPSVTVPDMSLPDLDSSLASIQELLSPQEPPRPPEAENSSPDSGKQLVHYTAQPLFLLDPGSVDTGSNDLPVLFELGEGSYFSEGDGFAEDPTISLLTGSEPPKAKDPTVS
Hepatocyte nuclear factor 3-beta (Homo sapiens), sequence (Q9Y261 whole entry, looked up, the tested form may be a part): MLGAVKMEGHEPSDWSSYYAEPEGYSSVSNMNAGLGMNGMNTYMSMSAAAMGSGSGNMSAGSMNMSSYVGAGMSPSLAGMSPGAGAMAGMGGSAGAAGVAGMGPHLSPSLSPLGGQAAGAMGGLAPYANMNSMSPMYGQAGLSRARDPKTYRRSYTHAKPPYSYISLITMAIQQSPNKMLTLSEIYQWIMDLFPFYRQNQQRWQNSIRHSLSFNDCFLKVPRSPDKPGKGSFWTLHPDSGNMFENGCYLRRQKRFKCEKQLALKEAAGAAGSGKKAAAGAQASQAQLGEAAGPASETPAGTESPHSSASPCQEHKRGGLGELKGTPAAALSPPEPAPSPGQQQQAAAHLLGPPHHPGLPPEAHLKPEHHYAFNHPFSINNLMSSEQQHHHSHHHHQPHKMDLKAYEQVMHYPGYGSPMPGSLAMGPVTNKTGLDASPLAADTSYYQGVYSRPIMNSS

Usually AC50 stands for the concentration giving half of the maximal activity seen. For the compound `Cc1ccc(C(=O)c2ccccc2)cc1`, the outcome in [1], in experiment [2], in experiment [3], in experiment [4], in experiment [6] and in [7] was inactive. Besides, the result in experiment [8], in experiment [9], in experiment [10], in experiment [11], in experiment [12] and in experiment [13] was inactive. The compound was called inactive in [14], in experiment [15], in experiment [16], in [17], in experiment [18] and in [19]. Also, the AC50 in experiment [5] is 27.2 µM (active).
In the case of `CCCCCCCCC(C)=O`, the result in experiment [1], in [2], in experiment [3], in experiment [4], in experiment [5] and in [6] was inactive. Further, the result in experiment [7], in experiment [8], in experiment [9], in [10], in [11] and in experiment [12] was inactive. For the same compound, the compound was classed as inactive in experiment [14], in [15], in experiment [16], in [17], in experiment [18] and in [20]. In addition, the result in experiment [19] was inactive.
On to `O=C1Cc2ccccc2N1c1c(Cl)cccc1Cl`, for which the result in [1], in experiment [2], in experiment [3], in experiment [4], in experiment [6] and in [7] was inactive. In addition, the compound was classed as inactive in experiment [8], in [9], in [12], in [13], in [14] and in experiment [15]. Besides, the compound was classed as inactive in experiment [17]. Besides, the AC50 in [5] is 6.29 µM (active); in experiment [11] it was 100 µM (active); in experiment [16], 75.3 µM (active); in [18] it was 130 µM (active); in experiment [20] it was 91.5 µM (active); in experiment [19] it was 1.23 µM (active).
